{"source": "the supplement of paper PMC10338343", "note": "± gives the standard deviation."}
{"tested_on": "EfPiwi piRISC loaded with piRNA #1 (26 nt)", "assay": "pre-steady-state target cleavage rate (min^-1); auxiliary factor: 500 nM Ephydatia muelleri Gtsf1; guide: piRNA #1 5'p-UGAGGUAGUAGGUUGUAUAGUAUCCA; MIWI and MILI are mouse PIWI proteins and EfPiwi is from a freshwater sponge; tags in brackets are library labels; higher = faster piRNA-guided slicing of the target", "description": "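Cleave-'n-Seq: a library of target RNAs (target site in constant flanks) at […] was incubated with 1 nM active freshwater sponge Ephydatia fluviatilis Piwi piRISC (synthetic 5'-monophosphorylated piRNA guide) with or without 500 nM EmGtsf1 at 33 °C for 1 min to 16 h. Uncleaved targets were sequenced and the pooled three trials fitted to a burst-and-steady-state model to give the pre-steady-state cleavage rate (min^-1). Sequence is the target site only. Fits with R² ≤ 0 are excluded.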"}
{"sequence": "GGAGAGGUUACUAUAGAACCUACUACCUCA", "pre-steady-state target cleavage rate": "0.00277 ± 0.0023"}
{"sequence": "GGAGACGAUACUAUAACAACCUACUACCUCA", "pre-steady-state target cleavage rate": "0.00793 ± 0.0029"}
{"sequence": "GGAGUGGAUACUAUAUCAACCUACUACCUCA", "pre-steady-state target cleavage rate": "0.0851 ± 0.03"}
{"sequence": "GGAGUGGAUACUAUACAACCUACUACUUCA", "pre-steady-state target cleavage rate": "0.104 ± 0.042"}
{"sequence": "GGAGACGAUACUAUACAACCUACUAUCCUCA", "pre-steady-state target cleavage rate": "0.0049 ± 0.0014"}
{"sequence": "GGAGAGGAUACUAUACUACGUACUACCUCA", "pre-steady-state target cleavage rate": "0.00407 ± 0.0022"}
{"sequence": "GGAGACGAUACUAUACAACCUACUAACUCA", "pre-steady-state target cleavage rate": "0.00467 ± 0.0021"}
{"sequence": "GGAGAGGAUACUAUAUAACCUACUACCUCA", "pre-steady-state target cleavage rate": "0.109 ± 0.041"}
{"sequence": "GGAGAGGAUACUAUACAACCUGCUACCUCA", "pre-steady-state target cleavage rate": "0.114 ± 0.043"}
{"sequence": "GGAGAGGAUACUAUACACCUACUACCUCA", "pre-steady-state target cleavage rate": "0.0984 ± 0.042"}
{"sequence": "GGAGACCAUACUAUACAUCCUAGUACCUCA", "pre-steady-state target cleavage rate": "0.00345 ± 0.0019"}
{"sequence": "GGAGACGAAACUAUACAACGUACUACCUCA", "pre-steady-state target cleavage rate": "0.00237 ± 0.0021"}
{"sequence": "GGAGUGGAUACUAAACAACCUACUACGUCA", "pre-steady-state target cleavage rate": "0.00252 ± 0.0015"}
{"sequence": "GGAGUGGAUUCUAUACAACCUACUACGUCA", "pre-steady-state target cleavage rate": "0.0027 ± 0.0024"}
{"sequence": "GGAGACCAUAGAUUACAACCUACUACCUCA", "pre-steady-state target cleavage rate": "0.00655 ± 0.0034"}
{"sequence": "GGAGAGGAUUCUAUACAACCAACUACCUCA", "pre-steady-state target cleavage rate": "0.00361 ± 0.0027"}
{"sequence": "GGAGACGAUACUAAACUACCUACUACCUCA", "pre-steady-state target cleavage rate": "0.00228 ± 0.0021"}
{"sequence": "GGAGUGGUUAGUAUACAACCUACUACCUCA", "pre-steady-state target cleavage rate": "0.00533 ± 0.0036"}
{"sequence": "GGAGUGGAUACUAUACAUCCUAGUACCUCA", "pre-steady-state target cleavage rate": "0.00411 ± 0.0015"}
{"sequence": "GGAGACGAUACUAUACUACCUACUACCACA", "pre-steady-state target cleavage rate": "0.00202 ± 0.0018"}
{"sequence": "GGAGUGGAUACUAUACAACCUACUAUCCUCA", "pre-steady-state target cleavage rate": "0.00685 ± 0.0028"}
{"sequence": "GGAGAGGAUACUAUCAACCUACUACCUCA", "pre-steady-state target cleavage rate": "0.0088 ± 0.0053"}
{"sequence": "GGAGACCUAACUGAUACAACCUACUACCUCA", "pre-steady-state target cleavage rate": "0.00745 ± 0.0044"}
{"sequence": "GGAGAGCAUACUAUACAACCUACUUCCUCA", "pre-steady-state target cleavage rate": "0.00292 ± 0.0021"}
{"sequence": "GGAGAGGAUACUUUACAACCUACUUCCUCA", "pre-steady-state target cleavage rate": "0.00239 ± 0.0024"}
{"sequence": "GGAGUGGAUACUAUACAACCUUCUACCUGA", "pre-steady-state target cleavage rate": "0.00359 ± 0.0018"}
{"sequence": "GGAGAGGAUACUAAACAACCUACUUCCUCA", "pre-steady-state target cleavage rate": "0.00239 ± 0.0016"}
{"sequence": "GGAGACGAUACUAUACAGCCUACUACCUCA", "pre-steady-state target cleavage rate": "0.0104 ± 0.0039"}
{"sequence": "GGAGUGGAUCCUAUACAACCUACUACCUCA", "pre-steady-state target cleavage rate": "0.111 ± 0.058"}
{"sequence": "GGAGUCGAUACUAAACAACCUACUACCUCA", "pre-steady-state target cleavage rate": "0.00865 ± 0.0048"}
{"sequence": "GGAGUGGAUACUAUACAACCUACUACGAGA", "pre-steady-state target cleavage rate": "0.00447 ± 0.0022"}
{"sequence": "GGAGUGGAUACUAUACAACGUACUACCUCA", "pre-steady-state target cleavage rate": "0.00682 ± 0.0022"}
{"sequence": "GGAGACCAUACUAUACAACCUACUAGCCUCA", "pre-steady-state target cleavage rate": "0.00697 ± 0.0031"}
{"sequence": "GGAGUGGAAACUAUACAACGUACUACCUCA", "pre-steady-state target cleavage rate": "0.00364 ± 0.0017"}
{"sequence": "GGAGAGGAUACUAUACUACCUUCUACCUCA", "pre-steady-state target cleavage rate": "0.00328 ± 0.0026"}
{"sequence": "GGAGAGGAUACUAUGACAACCUACUACCUCA", "pre-steady-state target cleavage rate": "0.102 ± 0.041"}
{"sequence": "GGAGACCAUACUAUACAACCUACAACCUCA", "pre-steady-state target cleavage rate": "0.00489 ± 0.0019"}
{"sequence": "GGAGAGGAUACUAUACAACCUACUAGGAGA [g6:g25:cont:t1A]", "pre-steady-state target cleavage rate": "0.00363 ± 0.0023"}
{"sequence": "GGAGACCUUACUUUACAACCUAGUACCUCA", "pre-steady-state target cleavage rate": "0.00395 ± 0.0033"}
{"sequence": "GGAGAGGAUACUAUACAAACUACUACCUCA", "pre-steady-state target cleavage rate": "0.00673 ± 0.0029"}
